In PubChem BioAssay (EPA / NIEHS):
Several values for one entry are separate records, joined by “and”; a condition that tells them apart may be missing. Identical values can stand only once. Records with an inconclusive call do not appear. A structure can be active in one record and inactive in another. Activity calls are given as the source filed them. Rule for the calls, unless noted: active = hit-call score of the fitted dose curve at least 0.9, where 1 is the maximum; inactive = score below 0.9.

Assays:
[1] = IUF_NPC1b_proliferation_BrdU_72hr: Leibniz Research Institute for Environmental Medicine (IUF) 72-hour Neural Progenitor Cell Bromodeoxyuridine (BrdU) Proliferation Assay (NPC1b) (AID 2284207)
In short: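 Human fetal cortex-derived (GW 16-19) neural progenitor spheres, 0.25-0.35 mm, one per well in EGF/FGF proliferation medium, exposed to compound for 72 h at 37C, pH 7.2-7.6. BrdU incorporation over the final 16 h read by luminescence ELISA, relative to DMSO.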

[2] = IUF_NPC1a_proliferation_area_72hr: Leibniz Research Institute for Environmental Medicine (IUF) 72-hour Neural Progenitor Cell Proliferation Area Assay (NPC1a) (AID 2284208)
In short: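 Measured in 3D suspension: each well held one primary hNPC sphere grown with EGF and FGF at pH 7.2-7.6. Compound stayed on for 72 h, then area was imaged; spheres lacking growth factors defined reduced proliferation.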

[3] = IUF_NPC1_viability_72hr: Viability Assessment at 72 hours in the Leibniz Research Institute for Environmental Medicine (IUF) Neural Progenitor Cell Proliferation Assay (NPC1) (AID 2284209)
In short: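 Spheres of primary human neural progenitors were plated singly in proliferation medium and treated for 72 h. Mitochondrial reduction of resazurin was then measured by fluorescence and analysed against DMSO controls.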

[4] = CCTE_Mundy_HCI_Cortical_Synap_Neur_Matur_NeuriteSpotCountPerNeuriteLength: CCTE's Synaptogenesis and Neurite Maturation Assay in rat cortical cells for Neurite Spot Count per Neurite Length, Mundy Lab (AID 2284210)
In short: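 Synaptophysin spots per unit neurite length, measured by automated imaging of MAP2/synaptophysin/Hoechst-stained neurons. Cultures from rat cortex received chemical at DIV 7 with media change through DIV 12; glial growth arrested by AraC at DIV 5; DMSO baseline.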

[5] = CCTE_Mundy_HCI_Cortical_Synap_Neur_Matur_BPCount: CCTE's Synaptogenesis and Neurite Maturation Assay in rat cortical cells for Branch Point Count, Mundy Lab (AID 2284211)
In short: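 HCI read-out of branch points from MAP2/synaptophysin/Hoechst immunofluorescence; rat cortical cultures, AraC DIV 5, dosing DIV 7, fixed DIV 12; fit in positive direction vs DMSO baseline.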

[6] = CCTE_Mundy_HCI_Cortical_NOG_NeuriteCount: CCTE's Neurite Outgrowth Assay in rat cortical cells for Neurite Count, Mundy Lab (AID 2284212);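 note: cells fixed about two days after chemical exposure began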
In short: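 Rat cortical primary cells; compound added 2 h post-plating, 1/10 dilution of working solution. Anti-betaIII-tubulin/AF488 ICC; ArrayScan neurite count vs DMSO.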

[7] = CCTE_Mundy_HCI_Cortical_Synap_Neur_Matur_NeuriteLength: CCTE's Synaptogenesis and Neurite Maturation Assay in rat cortical cells for Neurite Length, Mundy Lab (AID 2284214)
In short: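 Cultures of rat primary cortical cells received chemical at DIV 7 and were fixed at DIV 12, after glial arrest with AraC at DIV 5. Neurite length was measured by automated imaging of MAP2 immunofluorescence.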

[8] = CCTE_Mundy_HCI_Cortical_Synap_Neur_Matur_NeuriteSpotCountPerNeuron: CCTE's Synaptogenesis and Neurite Maturation Assay in rat cortical cells for Neurite Spot Count per Neuron Count, Mundy Lab (AID 2284215)
In short: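 Developing rat cortical neurons, with glia suppressed by AraC, are exposed to chemicals from DIV 7 to DIV 12. Automated fluorescence imaging of MAP2-labelled neurites and synaptophysin puncta yields a count per neuron, normalised against DMSO wells.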

[9] = CCTE_Mundy_HCI_Cortical_Synap_Neur_Matur_SynapseCount: CCTE's Synaptogenesis and Neurite Maturation Assay in rat cortical cells for Synapse Count, Mundy Lab (AID 2284218)
In short: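 Cells were plated, allowed 2 hr to attach, treated with AraC at DIV 5, then exposed to chemicals from DIV 7 until DIV 12. After fixation and MAP2/synaptophysin immunolabelling, synapses per neuron were quantified by automated imaging against DMSO.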

[10] = CCTE_Mundy_HCI_hN2_NOG_NeuriteCount: CCTE's Neurite Outgrowth Assay in human hN2 cells for Neurite Count, Mundy Lab (AID 2284219; active = hit-call score of the fitted dose curve at least 0.9, where 1 is the maximum)
In short: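 In this morphology assay, hNP1-derived neurons received test chemical 2 h post-plating and were fixed two days later in warm paraformaldehyde/sucrose containing Hoechst 33342. Neurites, labelled by rabbit anti-βIII-tubulin (1:800) and Alexa Fluor-488 (1:500), were counted automatically.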

[11] = CCTE_Mundy_HCI_hN2_NOG_NeuriteLength: CCTE's Neurite Outgrowth Assay in human hN2 cells for Neurite Length, Mundy Lab (AID 2284220; active = hit-call score of the fitted dose curve at least 0.9, where 1 is the maximum)
In short: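 Plate hNP1-derived neurons, then add chemical 2 h later as a 1/10 dilution. Stain with anti-βIII-tubulin then Alexa Fluor-488 secondary, and image automatically to measure neurite length.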

[12] = CCTE_Mundy_HCI_hN2_NOG_NeuronCount: CCTE's Neurite Outgrowth Assay in human hN2 cells for Neuron Count, Mundy Lab (AID 2284221; active = hit-call score of the fitted dose curve at least 0.9, where 1 is the maximum)
In short: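 Read-out is the number of betaIII-tubulin-positive neurons imaged by automated high-content analysis, with DMSO as negative control.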

[13] = CCTE_Mundy_HCI_Cortical_Synap_Neur_Matur_NeuriteCount: CCTE's Synaptogenesis and Neurite Maturation Assay in rat cortical cells for Neurite Count, Mundy Lab (AID 2284222)
In short: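 Rat cortical neurons, 96-well; AraC DIV 5; chemical + media change DIV 7; end DIV 12. Fix PFA/Hoechst, anti-MAP2 + anti-synaptophysin IF. HCI neurite count vs DMSO baseline.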

[14] = CCTE_Mundy_HCI_Cortical_Synap_Neur_Matur_CellBodySpotCount: CCTE's Synaptogenesis and Neurite Maturation Assay in rat cortical cells for Cell Body Spot Count, Mundy Lab (AID 2284223)
In short: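 Chemicals were applied to AraC-treated rat primary cortical cells at DIV 7 and measured at DIV 12. Fixed cells were labelled for MAP2, synaptophysin and nuclei, and high-content imaging gave cell body synaptophysin spot counts per neuron relative to DMSO.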

[15] = CCTE_Mundy_HCI_hNP1_Pro_ResponderAvgInten: CCTE's Proliferation Assay in human neuroprogenitor cells, Mundy Lab (AID 2284224; active = hit-call score of the fitted dose curve at least 0.9, where 1 is the maximum;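 note: human neural progenitor cells hNP1 derived from WA09 embryonic stem cells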)
In short: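 Proliferation was scored as BrdU labelling intensity in human neural progenitors derived from WA09 embryonic cells, measured 26.25 hours after chemical dosing. Activity was fitted relative to DMSO.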

Measured: AC50

CCOP(=S)(Oc1cnc(C(C)(C)C)nc1)OC(C)C (stereo not given)
inactive: [2] | [3] | [4] | [5] | [6] | [7] | [8] | [9] | [10] | [11] | [13] | [14] | [15]
active: [1] 12.8 µM | [4] 16.5 µM | [5] 25.2 µM | [6] 26.4 µM | [7] 20.1 µM | [8] 16.2 µM | [9] 16.6 µM | [12] 79.3 µM | [13] 18.6 µM | [14] 14.6 µM | [15] 77.6 µM

CON=C(C(=O)OC)c1ccccc1CON=C(C)c1cccc(C(F)(F)F)c1
inactive: [1]
active: [2] 9.57 µM | [3] 32.8 µM | [4] 0.489 µM | [5] 0.446 µM | [6] 1.2 µM | [7] 0.954 µM | [8] 0.32 µM | [9] 0.664 µM | [13] 1.24 µM | [14] 3.43 µM | [15] 79.9 µM

CCOP(=S)(OCC)SCCSCC
inactive: [1] | [2] | [3] | [4] | [5] | [6] | [7] | [8] | [9] | [13] | [14] | [15]

CCOP(=O)(OCC)Oc1cc(C)nc(C(C)C)n1
inactive: [1] | [2] | [3] | [4] | [5] | [6] | [7] | [8] | [9] | [13] | [14] | [15]

COP(=O)(OC)OC(Br)C(Cl)(Cl)Br (stereo not given)
inactive: [3] | [4] | [13] | [14]
active: [1] 50.1 µM | [2] 26.6 µM | [5] 50 µM and 27.8 µM | [6] 31.5 µM and 30.7 µM | [7] 32.5 µM and 41.6 µM | [8] 50 µM and 10.7 µM | [9] 23.2 µM and 9.92 µM | [13] 50 µM | [14] 9.92 µM | [15] 14 µM and 16.7 µM

CC(C)N(C(=O)SCC(Cl)=C(Cl)Cl)C(C)C
inactive: [1] | [2] | [3] | [5] | [6] | [13]
active: [4] 25 µM | [7] 15 µM | [8] 23.6 µM | [9] 23.7 µM | [14] 24.1 µM
